Assay results published in the supplement of paper PMC9334596.
Values joined by “and” are separate entries in the source; they are usually repeats but may differ in a detail not shown here. Identical values can stand only once. Over roughly 5,300 compounds, “PER2::LUC luminescence relative to vehicle control” has its median near 0.96; the highest 2% begin near 1.3. This excerpt belongs to a sample that is enriched for the highest values.

Tested on: mPer2Luc MEF
Experiment: PER2::LUC luminescence relative to vehicle control (fold of vehicle); higher = higher PER2::LUC reporter signal
Conditions: 10 µM
How it was run: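 Compounds from commercial libraries were added at 10 μM to 384-well plates seeded 48 h earlier with ~3000 mPer2Luc mouse embryonic fibroblasts per well. The cells were kept in DMEM with 10% FBS at 37 °C and 5% CO2. Luminescence was read with ONE-Glo 24 h and 30 h after treatment, then an alamarBlue viability assay was run. Values are PER2::LUC luminescence relative to vehicle control, as fold change.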

| SMILES | PER2::LUC luminescence (time after treatment 24 h) | PER2::LUC luminescence (time after treatment 30 h) |
| --- | --- | --- |
| O=c1cc(-c2ccc(O)c(O[C@@H]3O[C@H](CO)[C@@H](O)[C@H](O)[C@H]3O)c2)oc2cc(O[C@@H]3O[C@H](CO)[C@@H](O)[C@H](O)[C@H]3O)cc(O)c12 | 1.07 | 1.04 |
| Nc1ccc(C(=O)Oc2ccccc2)c(O)c1 | 0.958 | 1.54 |
| CN1CCc2ccccc2Cc2[nH]c3ccccc3c2CC1 | 1.11 | 0.824 |
| COc1ccc(CCN2CN=C(SCc3ccc(Cl)cc3)NC2)cc1OC | 0.912 | 0.83 |
| N[C@@]1(C(=O)O)CN[C@@H](C(=O)O)C1 | 0.997 | 0.949 |
| CCO[C@H]1CN(C2CCC(O)(c3ccc4c(c3)OCO4)CC2)C[C@@H]1NC(=O)CNC(=O)c1cccc(C(F)(F)F)c1 (stereo partly drawn) | 0.97 | 0.88 |
| CSc1ccccc1NC(C)=O | 0.972 | 0.93 |
| CCN1CCN(Cc2ccc(NC(=O)c3ccc(C)c(/C=C/c4cnc5[nH]ccc5c4OC)c3)cc2C(F)(F)F)CC1 | 0.349 | 0.394 |
| Cc1cccc(/C=C/c2ccccc2)n1 | 1.35 | 1.16 |
| Clc1ccc(C(Cn2ccnc2)OCc2ccc(Sc3ccccc3)cc2)c(Cl)c1 (stereo not drawn) | 0.905 | 1.06 |
| COc1ccc(-c2coc3cc(O)ccc3c2=O)c(OC)c1 | 1.02 | 1.05 |
| CCOC(=O)c1cn(-c2c(F)c(F)c(C#N)c(F)c2F)c2c(F)c(F)c(F)cc2c1=O | 1.08 | 1.19 |
| NCC(O)c1ccc(O)c(O)c1 (stereo not drawn) | 1.47 | 1.55 |
| O=c1c(-c2ccc(O)cc2)coc2cc(O)ccc12 | 0.822 | 0.788 |
| CC(C)(Cc1nc(-c2ccc(O)cn2)no1)C(=O)NC1=C(C(=O)O)CCCC1 | 1.02 | 1.08 |
| CC(C)c1cc2c(cc1S(=O)(=O)O)[C@@]1(C)CCC[C@@](C)(C(=O)O)[C@@H]1CC2 | 1.03 | 1 |
| CC(=O)c1ccc(S(=O)(=O)NC(=O)NC2CCCCC2)cc1 | 1.02 | 0.908 |
| CCC[C@@H]1C[C@@H](C(=O)N[C@@H]([C@H]2O[C@H](SC)[C@H](OP(=O)(O)O)[C@@H](O)[C@H]2O)[C@H](C)Cl)N(C)C1 | 1.07 | 1.01 |
| O=C1Nc2cc(Br)ccc2/C1=C1/Nc2ccccc2/C1=N\O | 0.773 | 1.09 |
| O=C(Nc1ncc([N+](=O)[O-])s1)c1ccccc1O | 1.45 | 1.73 |
| O=C(O)/C=C/c1ccc(O)c(O)c1/C(=C\c1ccc(O)c(O)c1)C(=O)O | 1.15 | 1.02 |
| COc1ccc(-c2oc3ccccc3c(=O)c2OC)cc1 | 0.987 | 1.2 |
| c1cc(NC2CCNCC2)nc(-c2cnc3ccccn23)c1 | 0.506 | 0.487 |
| O=c1cc(-c2ccccc2O)oc2cc(O)ccc12 | 1.27 | 1.38 |

| SMILES | PER2::LUC luminescence (time after treatment 24 h) | PER2::LUC luminescence (time after treatment 30 h) |
| --- | --- | --- |
| COc1ccc2ccc(=O)oc2c1 | 1 | 1.01 |
| NS(=O)(=O)c1ccc(C(=O)O)cc1 | 0.746 | 1.06 |
| CCN(CC)CCOc1ccc(Cc2ccccc2)cc1 | 0.811 | 0.893 |
| COCCOc1nc(N)c2[nH]c(=O)n(Cc3ccccc3)c2n1 | 1.21 | 1.13 |
| COc1ccc2c(C)cc(=O)oc2c1 | 0.984 | 1.02 |
| Cc1nnc(-c2sc(NC(=O)[C@H](C(C)C)n3c(=O)[nH]c4ccccc4c3=O)nc2C)o1 | 1.04 | 0.956 |
| COc1ccc(CNC(=O)Nc2ncc([N+](=O)[O-])s2)cc1 | 1.35 | 1.27 |
| OC[C@H]1O[C@@H](n2cnc3c(Nc4ccccc4)ncnc32)[C@H](O)[C@@H]1O | 1.41 | 1.13 |
| O=Nc1c(-c2c(O)[nH]c3ccccc23)[nH]c2ccccc12 | 1.72 | 2.02 |
| O=C(O)c1ccc2nc(-c3cc(Cl)cc(Cl)c3)oc2c1 | 1.42 | 1.43 |
| CC(=O)CC(=O)Nc1ccc(Cl)c(C(F)(F)F)c1 | 1.35 | 1.37 |
| Cc1ccc(NC(=O)c2cccc(N(C)C)c2)cc1NC(=O)c1ccc(O)cc1 | 1.1 | 1.56 |
| COc1ccc(-c2c(O)c3c(OC)c4c(cc3oc2=O)OC(C)(C)C=C4)cc1 | 1.5 | 1.46 |
| CNC(=O)[C@H]1O[C@@H](n2cnc3c(N)ncnc32)[C@H](O)[C@@H]1O | 1.11 | 1.03 |
| Cc1ccc(O)c(N=Nc2ccccc2)n1 | 1.05 | 0.998 |
| CCOC(=O)[N-]c1c[n+](N2CCOCC2)no1 | 1.09 | 1.74 |
| NCC(O)c1ccc(O)c(O)c1 (racemic) | 1.04 | 1.12 |
| CS(=O)(=O)c1ccc(C(=O)Nc2ccc(Cl)c(-c3ccccn3)c2)c(Cl)c1 | 1.17 | 1.14 |
| C[C@@H](O)[C@H]1C(=O)N2C(C(=O)O)=C(SC3CN(C4=NCCS4)C3)[C@H](C)[C@H]12 | 1.03 | 1.01 |
| C/C=C/C(=O)N1C(=O)OC[C@@H]1Cc1ccccc1 | 0.864 | 0.846 |
| O=c1cc(-c2ccccc2F)[nH]c2cc3c(cc12)OCO3 | 0.9 | 0.871 |
| N#CC[C@H](C1CCCC1)n1cc(-c2ncnc3[nH]ccc23)cn1 | 0.99 | 1.13 |
| COc1ccc(/C=C/C(=O)c2ccc(O)cc2O)cc1 | 1.51 | 1.56 |
| COc1cccc(CNC(=O)Nc2nc(-c3ccncc3)cs2)c1 | 0.558 | 0.601 |

| SMILES | PER2::LUC luminescence (time after treatment 24 h) | PER2::LUC luminescence (time after treatment 30 h) |
| --- | --- | --- |
| COC(=O)C1=CO[C@@H](O[C@@H]2O[C@H](CO)[C@@H](O)[C@H](O)[C@H]2O)[C@H]2[C@@H]1C(=O)C[C@@H]2C | 0.968 | 0.979 |
| O=Nc1c(O)[nH]c2c(Cl)c(Cl)ccc12 | 1.05 | 1.07 |
| CCOC(=O)c1ccc(O)cc1 | 1.06 and 0.859 | 1.02 and 0.79 |
| C=CCSSSCC=C | 1.32 | 1.05 |
| CCNCCNC(=O)c1c(C)[nH]c(/C=C2\C(=O)Nc3ccc(F)cc32)c1C | 0.42 | 0.619 |
| C/C=C\c1ccc(OC)cc1 | 1 | 1.03 |
| CC(C)c1onc(-c2c(Cl)cccc2Cl)c1COc1ccc(/C=C/c2cccc(C(=O)O)c2)c(Cl)c1 | 1.86 | 2.03 |
| COc1cc(NC(=O)c2ccccn2)ccc1Cl | 1.13 | 1.38 |
| C[n+]1cc(NC(=O)c2cccc(C(=O)Nc3cc4ccccc4[n+](C)c3)n2)cc2ccccc21 | 0.697 | 0.604 |
| CC(C)CCCC(C)C1CCC2C3CCC4CC(O)CCC4(C)C3CCC12C (stereo not drawn) | 0.978 | 0.951 |
| C[C@H]1COC2(CCN(c3nc(=O)c4cc(C(F)(F)F)cc([N+](=O)[O-])c4s3)CC2)O1 (racemic) | 1.32 | 1.39 |
| C#CCN(Cc1cc2c(=O)n(C)c(CN3CCN(C)CC3)nc2cc1Cl)c1ccc(C(=O)NCc2cccnc2)cc1 | 0.621 | 0.565 |
| Oc1ccc(/C=C/c2cc(O)cc(O)c2)cc1 | 1.46 | 1.29 |
| COc1ccc(C(=O)c2ccccc2C(=O)O)c(O)c1 | 1.19 | 0.841 |
| COc1ccc(-c2cc(=O)c3c(OC)c(OC)c(OC)cc3o2)cc1OC | 0.736 | 0.843 |
| CCOC(=O)c1sc(NC(=O)[C@H](C(C)C)n2c(=O)[nH]c3ccccc3c2=O)nc1C | 1.02 | 0.987 |
| Cn1nnc(-c2ccc(-c3ccc(N4C[C@@H](CO)OC4=O)cc3F)cn2)n1 | 1.01 | 1.09 |
| Cc1cc2nc3c(=O)[nH]c(=O)nc-3n(C[C@H](O)[C@H](O)[C@H](O)COP(=O)(O)O)c2cc1C | 1.22 | 0.887 |
| COc1ccc(-c2nc3cc(F)ccc3s2)cc1OC | 1.5 | 1.52 |
| CO[C@@H]1[C@@H](O[C@@H]2O[C@H](C)[C@@H](O[C@H]3C[C@@](C)(O)[C@@H](OC(=O)CC(C)C)[C@H](C)O3)[C@H](N(C)C)[C@H]2O)[C@@H](CC=O)C[C@@H](C)[C@@H](O)/C=C/C=C/C[C@@H](C)OC(=O)C[C@H]1O | 0.929 | 1.07 |
| O=c1c2ccccc2nc2n1CCc1c-2[nH]c2ccccc12 | 1.36 | 1.51 |
| O=C1N=c2ccccc2=C1c1c(O)[nH]c2ccccc12 | 0.942 | 0.677 |
| CC(C(=O)O)c1ccc2c(c1)CC(=O)c1ccccc1S2 (stereo not drawn) | 1.05 | 1.08 |
| COc1cc(NC(=O)c2ccc(-c3ccc(Cl)cc3)o2)cc(OC)c1 | 0.947 | 1.04 |

| SMILES | PER2::LUC luminescence (time after treatment 24 h) | PER2::LUC luminescence (time after treatment 30 h) |
| --- | --- | --- |
| OC[C@H]1O[C@@H](O[C@@H]2OC=C[C@H]3[C@H](O)[C@@H]4O[C@]4(CO)[C@@H]23)[C@H](O)[C@@H](O)[C@@H]1O | 1.04 | 1 |
| O=C(O)CC1CCC(c2ccc(-c3ccc4nc(C(=O)NCc5ccc(OC(F)(F)F)cc5)cn4c3)cc2)CC1 (stereo not drawn) | 1 | 1.1 |
| O=C1c2ccccc2C(=O)c2oc(-c3ccccc3)nc21 | 1.15 | 0.538 |
| O=c1cccc2ccc(O)c(O)c2c1O | 0.987 | 0.83 |
| COc1cc(-c2coc3cc(O[C@@H]4O[C@H](CO)[C@@H](O)[C@H](O)[C@H]4O)c(OC)c(O)c3c2=O)cc(O)c1OC | 0.773 | 1.31 |
| N[C@](CCCCB(O)O)(CCN1CCCCC1)C(=O)O | 1.07 | 1.08 |
| CC(C(=O)O[C@]12CCC[C@H](CC1)N2C)c1ccc(Br)cc1 (stereo partly drawn) | 0.821 | 0.934 |
| c1nc(CC2CCNCC2)c[nH]1 | 0.32 | 0.4 |
| CC(C)c1cc(-c2n[nH]c(=O)n2-c2ccc3c(ccn3C)c2)c(O)cc1O | 0.062 | 0.052 |
| CCCCCCCCOC(=O)C=Cc1ccc(OC)cc1 | 1.04 | 1.09 |
| O=c1ccc2cccc(O)c2[nH]1 | 1.06 | 0.957 |
| CC(C)=CC[C@@H](OC(=O)C=C(C)C)C1=CC(=O)c2c(O)ccc(O)c2C1=O | 1.03 | 1.03 |
| CC(C)C[C@H](N)C(=O)N[C@H](C(=O)N[C@H](C(=O)N[C@@H](Cc1ccc(O)cc1)C(=O)N1CCC[C@H]1C(=O)N[C@@H](Cc1c[nH]c2ccccc12)C(=O)N[C@H](C(=O)N[C@@H](CCC(N)=O)C(=O)N[C@@H](CCCN=C(N)N)C(=O)O)[C@@H](C)O)C(C)C)C(C)C | 0.942 | 0.916 |
| COc1ccccc1C(=O)Nc1cccc(NC(=O)c2cccc(C)c2)c1 | 0.917 | 0.985 |
| FC(F)(F)COB(OCC(F)(F)F)OCC(F)(F)F | 0.958 | 1 |
| O=C(/C=C/C=C/c1ccc2c(c1)OCO2)N1CCCCC1 | 1.5 | 1.42 |
| N#Cc1ccc(C(c2ccc(C#N)cc2)n2cncn2)cc1 | 0.794 | 1.11 |
| COC(=O)[C@@H]1OC(=O)C2OC23[C@@]1(C)CCC1[C@@]2(C)CCC(=O)C(C)(C)C2C[C@@H](OC(C)=O)[C@]13C (stereo partly drawn) | 0.9 | 0.921 |
| O=C(c1ccc(OCCN2CCCCC2)cc1)c1c(-c2ccc(O)cc2)sc2cc(O)ccc12 | 0.35 | 0.69 |
| Nc1ccc(-c2ccc3ccccc3n2)cc1 | 1.74 | 1.29 |
| N#CCC(C1CCCC1)n1cc(-c2ncnc3[nH]ccc23)cn1 (stereo not drawn) | 1.26 | 1.51 |
| O=C1C[C@@H](c2ccc(O)cc2)Oc2cc(O)cc(O)c21 | 1.46 | 1.25 |
